# High-throughput results deposited in PubChem BioAssay by National Center for Advancing Translational Sciences (NCATS).
# An excerpt weighted towards active compounds, which were near 19% of everything screened.
# HT1080 IDH1KD tx: qHTS for induction of synthetic lethality in tumor cells producing 2HG: qHTS for the HT-1080-IDH1KD cell line. HT-1080 IDH1 knockdown viability, ATP luminescence, 48 h. Potency, µM (top dose mostly 46.1 µM), inactives show at the top dose activity, negative = toxicity, actives largely listed as cytotoxic. actives 2% (n = 360,000). AID 686971, 2013;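 note: 0% = DMSO wells and -100% = cell-free medium wells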
#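 Viability of IDH1-knockdown HT-1080 fibrosarcoma cells was assessed by CellTiter-Glo after 48 h at 37 °C with titrated compound; concentration-effect curves were classified by fit quality and response size.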
# HT1080NT lethal: qHTS for induction of synthetic lethality in tumor cells producing 2HG: qHTS for the HT-1080-NT fibrosarcoma cell line; Potency, µM (highest dose often 46.1 µM), inactives show top-dose activity, negative = less viability, hits mostly cytotoxic; actives 1.6% (n = 360,000); HT-1080-NT fibrosarcoma viability, CellTiter-Glo ATP luminescence, 48 h;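 note: NT is the 2HG producing partner of a matched IDH1 knockdown line; 0% = DMSO-treated cells and -100% = media-only wells without cells; nearly all actives have a fitted effect of over 55% in size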
#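 HT-1080-NT; 750 cells/well; 5% FBS RPMI; 48 h compound, 37 degrees C; CellTiter-Glo luminescence; curve fitting and curve-class assignment.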
# DT40 TDP1 CPT: qHTS for Inhibitors of human tyrosyl-DNA phosphodiesterase 1 (TDP1): qHTS in cells in presence of CPT | AID 686979, 2013 | actives 12% (n = 420,000) | chicken DT40 Tdp1-/-;hTDP1 cells + 20 nM CPT, ATP luminescence, 48 h | Potency, µM (highest dose often 46.2 µM), inactives show at the top dose activity change, negative = growth inhibition, actives largely listed as inhibitors; note: nearly all actives have a fitted effect of over 55% in size
#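 Cell growth measured by CellTiter-Glo luminescence after a minimum 48 h, 37 C compound exposure with 20 nM CPT in Tdp1-knockout DT40 cells stably expressing hTDP1, seeded 400/well; qHTS titration format.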
# KB-3-1 cytotox: qHTS assay for MDR1-selective chemotherapeutics: Primary screen using the parental adenocarcinoma cell KB-3-1; KB-3-1 viability, CellTiter-Glo ATP luminescence, 72 h; Potency, µM (top dose mostly 46.1 µM), most hits filed as cytotoxic; actives 1.4% (n = 400,000); note: nearly all actives have a fitted effect of over 60% in size
#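 KB-3-1 parental drug-naive adenocarcinoma cells in DMEM/10% FBS, incubated 72 h at 37 C with pin-transferred compounds across a concentration series. Viability by CellTiter-Glo luminescence; concentration-response curves fitted after normalization.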
# KB-V1 cytotox: qHTS assay for MDR1-selective chemotherapeutics: Primary screen using the drug-selected MDR subline cells KB-V1; Potency, µM (titrated, usually from 46.1 µM), usual class: cytotoxic; KB-V1 MDR cells viability, CellTiter-Glo, 72 h; AID 1347076, 2019; actives 3.4% (n = 400,000); note: nearly all actives have a fitted effect of over 60% in size
#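 Cytotoxicity via CellTiter-Glo luminescence after 72 h compound exposure at 37 degrees C. Cells: drug-selected KB-V1 line, DMEM phenol-red free plus 10% FBS. Compounds tested at multiple concentrations; normalized data fitted to concentration-effect curves.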
# TDP1 cell noCPT: qHTS for Inhibitors of human tyrosyl-DNA phosphodiesterase 1 (TDP1): qHTS in cells in absence of CPT; Potency, µM (top dose mostly 46.2 µM), without a hit: at the highest dose activity change, negative = growth inhibition, actives largely listed as inhibitors; actives 15% (n = 420,000); DT40 Tdp1-/- hTDP1 cells, no CPT, ATP luminescence, 48 h; note: nearly all actives have a fitted effect of over 55% in size
#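 A cellular qHTS used chicken DT40 cells lacking endogenous Tdp1 but carrying stably transfected human TDP1. Compounds were applied without camptothecin, and cell growth kinetics were judged by ATP-dependent luminescence after ≥48 hr.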
# * = called active by the depositor; i = inactive; ? = inconclusive; . = not tested or not shown; ! = not active in a repeat; [ ] = remark or other dose. Calls come from the whole dose curve; as a rule, active = well fitted curve in the direction sought with a large enough effect; inconclusive = small, poorly fitted or top-dose-only effect, or another doubt; inactive = no such curve, though single readings can be large; an effect the other way counts as inactive or inconclusive. Unless noted, % is set by controls: 0 for no effect and ±100 for the full control effect; potency is the fitted concentration of half-maximal effect.
SMILES,HT1080 IDH1KD tx,HT1080NT lethal,DT40 TDP1 CPT,KB-3-1 cytotox,KB-V1 cytotox,TDP1 cell noCPT
OC(c1ccc(F)cc1)(c1ccc(F)cc1)[C@@H]1CCCN1,-23%,-23%,?,i,i,16µM*
COC(=O)C1=C(c2ccc(F)cc2OCc2ccccc2)C[C@@H]2CC[C@H]1N2C(=O)NCc1ccccc1Cl,-15%,-3%,?,i,i,?
Clc1cccc(N2Cc3ccccc3-n3nncc3C2)c1,?,-23%,?,i,i,?
Cc1ccc(NC(=O)c2cccn(Cc3ccccc3C)c2=O)c(C)c1,.,.,-11%,i,i,-23%
COc1ccc(OCC(=O)N2CCN(Cc3ccc(SC)cc3)CC2)cc1,-10%,-4%,?,i,i,23µM*!
COc1ccc(CCNCc2ccsc2)cc1OC,10%,5%,4%,i,i,9%
CCOP(=O)(OCC)OCC,4%,0%,2%,i,i,-16%
Cc1cccc(-n2c(/C=C/c3c[nH]c4ccccc34)nc3ccccc3c2=O)c1,.,.,2.6µM*,i,?,2.6µM*
COc1ccc(N2C(=O)NC(=O)/C(=C\c3cn(C)c4ccccc34)C2=O)cc1,-6%,-8%,1%,i,i,-26%
Cc1ccc(NC(=O)C2CCCN2S(=O)(=O)c2ccc3c(c2)CCCC(=O)N3)cc1Cl (stereo not given),.,.,16µM*,i,i,?
Cc1nn(Cc2c(Cl)cccc2Cl)c(Cl)c1C(=O)O,5%,-1%,20%,i,i,14%
COc1ccc(CCNC(=O)CCCCn2c(=O)c3ccccc3n(Cc3ccccc3Cl)c2=O)cc1OC,.,.,?,i,i,?
Cn1cccc1/C=C1\C(=O)NC(=O)N(CCC2=CCCCC2)C1=O,-5%,1%,16µM*,i,i,13µM*
COc1ccc(NC(=O)Nc2ccc3c(c2)C(=O)N([C@H](C)CO)C[C@H](C)[C@@H](CN(C)Cc2ccc(Cl)c(Cl)c2)OCCCC[C@@H](C)O3)cc1,-28%,-16%,-17%,i,i,16µM*
CC(=NCCc1c[nH]c2ccccc12)c1c(O)n(Cc2ccccc2)c(=O)[nH]c1=O,?,-27%,7.3µM*,i,12µM*,8.2µM*
COC(=O)[C@]1(C)CC[C@@]2(C)CC[C@@]3(C)C4=CCc5c(cc(O)c(O)c5C)[C@]4(C)CC[C@@]3(C)C2C1 (stereo not given in full),.,.,4.6µM*,.,.,1.8µM*
COc1ccc(-c2cc(C(=O)N3CCC4(CC3)OCCO4)c3ccccc3n2)cc1,-14%,-11%,?,i,?,?
COc1ccc(CCCc2nnc(SCC(=O)Nc3ccc(C)c(C)c3)o2)cc1,4%,-5%,?,i,i,?
O=C(CNC(=O)OCc1ccccc1)Nc1ccc(Br)cc1C(=O)c1ccccc1,?,?,?,?,10µM*,?
CC(=O)OC1CC2C(C)(C)C(O)C=C[C@@]2(C)C2CC[C@]3(C)C(=CC(=O)OC3c3ccoc3)[C@]12C (stereo not given in full),.,.,-3%,.,.,-27%
COc1ccc(CNCC(=O)N2CCC3(CC2)OCCO3)cc1,-5%,15%,0%,i,i,-8%
COc1cccc(C(c2nnnn2Cc2ccccc2)N2CCC3(CC2)C(=O)NCN3c2ccccc2)c1OC (stereo not given),?,?,?,i,i,?
O=C(O)C(O)(c1ccc(Cl)cc1)C1(O)CCCC1 (stereo not given),-3%,-3%,-20%,i,i,-11%
COP(=S)(OC)Oc1ccc(S(=O)(=O)N(C)C)cc1,.,.,9%,.,.,5%
CN/C=C(/Cl)P(=O)(OC(C)C)OC(C)C,14%,9%,7%,i,i,13%
SMILES,HT1080 IDH1KD tx,HT1080NT lethal,DT40 TDP1 CPT,KB-3-1 cytotox,KB-V1 cytotox,TDP1 cell noCPT
CCCCN1C(=O)NC(=O)C2(Cc3cc(C)ccc3N(C)C2)C1=O (stereo not given),2%,-2%,?,i,i,13µM*
Oc1c(Cl)c(Cl)c(Cl)c(Cl)c1Cl,?,?,?,i,?,21µM*
O=C(CN1CCCCC1)NCC(=O)Nc1ccc(Br)cc1C(=O)c1ccccc1,-29%,-28%,16µM*,i,i,18µM*
CC(C)c1ccc(Cc2cnc(NC(=O)c3ccc4c(c3)CC(c3ccccc3)OC4=O)s2)cc1 (stereo not given),.,.,23µM*,i,i,18µM*
O=C(O)CCCCCCNC1c2ccccc2CCc2ccccc21,.,.,-3%,.,.,2%
CCC(c1nnnn1-c1ccc(OC)cc1)N1CCC(n2c(=O)[nH]c3ccccc32)CC1 (stereo not given),2%,1%,?,i,i,?
CCNC(=O)C1CCCN(Cc2ccc3ccccc3c2Br)CC1 (stereo not given),1%,-26%,?,i,i,?
C=C1[C@@H](O)C2C=CC[C@H](C)C(=O)[C@@](C)(O)C=C[C@@H](OC(C)=O)[C@@]23C(=O)N[C@H](Cc2ccccc2)[C@@H]3[C@@H]1C (stereo not given in full),.,.,0.27µM*,.,.,0.24µM*
COc1cccc(Oc2coc3cc(OC(=O)N(C)C)ccc3c2=O)c1,-3%,0%,?,i,i,?
COc1c(C=C2C(=O)NC(=O)NC2=O)c(CCN(C)C(=O)c2ccccc2)cc2c1OCO2,9%,3%,4%,i,i,-18%
Cc1c(C(=O)c2cccc3ccccc23)c2cccc3c2n1[C@H](CN1CCOCC1)CO3,9.2µM*,15µM*,2.9µM*!,?,?,4.6µM*!
CC[C@@H]1c2ccccc2[C@@H]2CC[C@H]1N2c1ccccc1,-13%,-20%,?,i,i,?
COC(=O)C1=C(c2cc3ccccc3s2)C[C@@H]2CC[C@H]1N2C(=O)N1CCCC1,-2%,-2%,4.6µM*,i,i,.
CCn1c(O)c(N=Nc2ccc(S(=O)(=O)N3CCOCC3)cc2)c(=O)n(CC)c1=S,-6%,-3%,-13%,i,i,-1%
O=C(c1ccc(C(F)(F)F)cc1)C1CCCN(Cc2ccc(CO)o2)C1 (stereo not given),2%,-3%,?,i,18µM*,?
O=c1[nH]/c(=C\c2ccc(N(CCCl)CCCl)cc2)c(=O)[nH]/c1=C\c1ccc(N(CCCl)CCCl)cc1,.,.,3.2µM*,?,i,?
